About 40 (3%) of roughly 1,300 compounds were called active. The list comes from a sample in which actives are over-represented; it also holds similar structures and randomly drawn compounds. Unmarked numbers belong to inactive results. Rule as the data show it: active = inhibition above about 30%; inactive = the rest.
Biological target: fMet-Leu-Phe receptor (Homo sapiens) (UniProt P21462)
Assay: FPR1 fluorescent ligand binding inhibitors, primary screen, cell-based, flow cytometry, SAR analysis (AID 722)
Conditions: FPR-expressing cells, active compounds read high, concentration not given here

fMet-Leu-Phe receptor (Homo sapiens), sequence (P21462 whole entry, looked up): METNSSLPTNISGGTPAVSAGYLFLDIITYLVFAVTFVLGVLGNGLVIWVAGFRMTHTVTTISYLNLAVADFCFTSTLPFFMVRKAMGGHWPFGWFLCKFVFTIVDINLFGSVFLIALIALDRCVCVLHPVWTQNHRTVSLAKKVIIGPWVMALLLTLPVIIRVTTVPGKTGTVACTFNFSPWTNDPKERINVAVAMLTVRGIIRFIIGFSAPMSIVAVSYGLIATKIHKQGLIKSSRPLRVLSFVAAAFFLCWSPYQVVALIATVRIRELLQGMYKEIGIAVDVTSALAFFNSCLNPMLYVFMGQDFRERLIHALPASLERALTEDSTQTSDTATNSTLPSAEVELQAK

Row | SMILES | inhibition
1 | COc1cc(C2C(C(=O)c3cc4ccccc4o3)=C(O)C(=O)N2CCCN(C)C)cc(OC)c1OC (centres undefined) | 14.6%
2 | O=C1OC(c2ccccc2F)/C(=C(/O)c2ccccc2)C1=O (centres undefined) | 2.1%
3 | COc1ccc(Oc2c(C(F)(F)F)oc3cc(OC(=O)c4ccco4)ccc3c2=O)cc1 | 9.6%
4 | COc1ccc(OC)c(C2C(C(=O)/C=C/c3ccccc3)=C(O)C(=O)N2CCCCCC(=O)O)c1 (centres undefined) | -3.9%
5 | O=C1C(=O)N(Cc2cccnc2)C(c2ccccc2Cl)/C1=C(\O)c1ccccc1 (centres undefined) | 1.8%
6 | O=C(Oc1ccc2c(=O)c(Oc3ccccc3Br)c(C(F)(F)F)oc2c1)c1cccs1 | 37.2% (active)
7 | CCSC1=C(C#N)C(c2ccc3c(c2)OCO3)CC(=O)N1 (centres undefined) | -2.1%
8 | COc1cc(C2C(C(=O)c3cc4ccccc4o3)=C(O)C(=O)N2CCN(C)C)ccc1O (centres undefined) | 88.7% (active)
9 | Cc1ccc(N2C(=O)C(=O)/C(=C(\O)c3ccccc3)C2c2cccc(F)c2)cc1Br (centres undefined) | 30.2% (active)
10 | N#Cc1c(N/C(=C\C(=O)c2ccccc2)C(=O)O)sc2c1CCC2 | 53% (active)
11 | Cc1ccccc1C(=O)N1C(=S)C(c2ccc(F)cc2)=NC12CCN(C)CC2 | 3.3%
12 | CCOC(=O)c1c(NC(=O)Cc2ccccc2)sc2c1CCCCC2 | -0.4%
13 | Cc1oc2cc(OCC(=O)O)ccc2c(=O)c1-c1ccc2c(c1)OCCO2 | 3.2%
14 | CCc1ccc(C2/C(=C(/O)c3ccc(OC)cc3)C(=O)C(=O)N2CCc2c[nH]c3ccccc23)cc1 (centres undefined) | 3%
15 | COc1cc(C2C(C(C)=O)=C(O)C(=O)N2c2ccc(Br)cc2)ccc1O (centres undefined) | 35.8% (active)
16 | Cc1onc(-c2c(Cl)cccc2Cl)c1C(=O)N1CCCC(C)C1 (centres undefined) | -2.1%
17 | Cn1c(NCCO)nc2c1c(=O)n(Cc1cccc(F)c1)c(=O)n2C | 6.7%
18 | O=C(O)CCCN1C(=O)C(=O)/C(=C(/O)c2ccccc2)C1/C=C/c1ccccc1 (centres undefined) | 44.6% (active)
19 | COc1ccc(C2/C(=C(\O)c3ccc(C)cc3)C(=O)C(=O)N2Cc2cccnc2)c(OC)c1 (centres undefined) | 65.6% (active)
20 | CC(=O)C1=C(O)C(=O)N(CCc2c(C)[nH]c3ccccc23)C1c1cccc([N+](=O)[O-])c1 (centres undefined) | 9.3%
21 | Cc1cccc(C(=O)N(C(=O)c2cccc(C)c2)c2ncccn2)c1 | -8.2%
22 | Cc1cccc(C2CC(=O)NC3=C2C(=O)CC(c2cccs2)C3)c1 (centres undefined) | 33.7% (active)
23 | CCCCCCOc1cccc(N2C(=O)C(=O)/C(=C(\O)c3ccccc3)C2c2ccc(C(C)C)cc2)c1 (centres undefined) | -11.9%
24 | CCCCN(Cc1ccco1)C(=O)c1noc2c1CCCCC2 | 0.1%
25 | Cn1c2c(c(=O)n3ncc(C(=O)O)c13)CN(Cc1ccccc1)CC2 | -6.5%

Row | SMILES | inhibition
26 | CCC(C)(C(=O)NC1CCCCC1)N(C)C(=O)Cc1cccs1 (centres undefined) | -25.1%
27 | CCc1ccc(C(=O)CSc2nc3nc(C)cc(C)c3c(=O)[nH]2)cc1 | 5.9%
28 | COc1ccc(C2/C(=C(\O)c3ccc(F)cc3)C(=O)C(=O)N2c2nnc(C)s2)cc1 (centres undefined) | 4.6%
29 | COc1ccc(C2/C(=C(/O)c3ccccc3)C(=O)C(=O)N2c2ccc(C)c(Br)c2)c(OC)c1 (centres undefined) | -1.6%
30 | Cc1ccc(C)c(NC(=O)Cn2c(-c3nonc3N)nc3ccccc32)c1 | 5.3%
31 | CCOC(=O)c1c(NC(=O)c2cc(C)no2)sc(C)c1C | 2.2%
32 | O=C(Oc1ccc2c(=O)c(Oc3ccccc3Cl)c(C(F)(F)F)oc2c1)c1cccs1 | -8.1%
33 | COc1ccc(C2C(C(=O)c3ccco3)=C(O)C(=O)N2CCN2CCOCC2)cc1OC (centres undefined) | -43.5%
34 | COc1ccc(/C(O)=C2/C(=O)C(=O)N(c3ccc(C)c(Br)c3)C2c2cccc(F)c2)cc1 (centres undefined) | 20.6%
35 | CCOC(=O)c1c(NC(=O)c2cc(F)c(F)cc2Cl)sc2c1CCC2 | -9.6%
36 | COc1ccc(C2C(C(=O)c3cccs3)=C(O)C(=O)N2Cc2cccnc2)cc1 (centres undefined) | -9.5%
37 | O=C1NC(c2ccc(Br)cc2)/C(=C(\O)c2ccc(Cl)cc2)C1=O (centres undefined) | 46.3% (active)
38 | COc1ccc(C2C(C(=O)c3cccs3)=C(O)C(=O)N2CCCn2ccnc2)c(OC)c1 (centres undefined) | 1.7%
39 | O=C1NC(c2ccccc2Cl)/C(=C(/O)c2ccc(Br)cc2)C1=O (centres undefined) | 8.6%
40 | Cc1ccc(CN(Cc2ccco2)C(=O)c2cccc(C)c2)cc1 | -4.5%
41 | Cc1ccc(C)c(Cn2c(=O)cc(C)c3c(C)nn(-c4cccc(F)c4)c32)c1 | -2.2%
42 | COc1ccc(C2/C(=C(\O)c3ccccc3)C(=O)C(=O)N2CCN2CCOCC2)c(OC)c1 (centres undefined) | 17%
43 | Cc1ccccc1NC(=S)N(Cc1ccco1)C(C)c1ccccn1 (centres undefined) | -1%
44 | CCOC(=O)c1cc(C)sc1NC(=O)c1ccc(OC)cc1 | -6.6%
45 | CCOC(=O)c1c(NC(=O)c2cccc(F)c2)sc2c1CCCC2 | -4%
46 | COc1ccc(C2C(C(=O)c3cccs3)=C(O)C(=O)N2CCN2CCOCC2)cc1 (centres undefined) | 9.7%
47 | COC(=O)c1sc(N2C(=O)C(O)=C(C(=O)c3cc4ccccc4o3)C2c2ccc(OC)cc2)nc1C (centres undefined) | 3.6%
48 | O=c1c2cccnc2n(Cc2ccccc2F)c(=O)n1Cc1ccccc1 | -7.5%
49 | COc1ccc(NC(=O)C(NC(=O)Cc2cccs2)c2ccccc2)cc1 (centres undefined) | -2.6%
50 | COc1ccc(Cl)cc1N1C(=O)CSC1c1ccccc1F (centres undefined) | 4.1%

Row | SMILES | inhibition
51 | Cc1nnc(N2C(=O)C(=O)/C(=C(/O)c3ccc(F)cc3)C2c2cccc(Oc3ccccc3)c2)s1 (centres undefined) | -8.8%
52 | COc1cccc(C(=O)/C=C(\Nc2sc3c(c2C#N)CCC3)C(=O)O)c1 | -24.9%
53 | CCOC(=O)c1c(NC(=O)c2ccco2)sc(C)c1C | -1.8%
54 | CN1C(=O)C(=O)/C(=C(\O)c2ccc(Cl)cc2)C1c1ccc(Cl)cc1 (centres undefined) | -3.2%
55 | CCCC(=O)N1CCc2cc(OC)c(OC)cc2C1COc1ccc(OC)cc1 (centres undefined) | -2.3%
56 | O=C1CC(c2cccc(Cl)c2Cl)C2=C(CC(c3cccs3)CC2=O)N1 (centres undefined) | -15.7%
57 | Cc1ccc(/C(O)=C2\C(=O)C(=O)NC2c2ccc(C)cc2)cc1 (centres undefined) | -7.7%
58 | Cc1nc2c(-c3ccc(Cl)cc3)c[nH]n2c(=O)c1Cc1ccccc1 | -1.4%
59 | COC(=O)c1c(NC(=O)c2ccc(C)cc2)sc(C)c1C | -13.3%
60 | COc1ccc(-c2c(C)[nH]n3c(=O)c4c(nc23)CCCC4)cc1 | 73% (active)
61 | COC(=O)c1c[nH]n2c(=O)cc(C3CCNCC3)nc12 | -1.9%
62 | CC(C)OC(=O)c1nonc1N(C(=O)c1ccccc1)C(=O)c1ccccc1 | -0.6%
63 | Cc1sc2c(c1C)c(=O)n(Cc1ccccc1)c(=O)n2Cc1ccccc1F | 38.5% (active)
64 | COc1cc(C)c2c(=O)c(Oc3ccccc3)c(C(F)(F)F)oc2c1 | 4.2%
65 | O=C1CC(c2ccccc2)C2=C(CC(c3cccs3)CC2=O)N1 (centres undefined) | -21.7%
66 | CCOc1ccccc1C(=O)N(Cc1ccco1)Cc1ccco1 | -4.7%
67 | Cc1nc2c(C(=O)N3CCCCC3)c[nH]n2c(=O)c1Cc1ccccc1F | -4.3%
68 | CCCCc1c(O)nc(SCCN(C)C)n(-c2ccccc2)c1=O | -1%
69 | CCc1c(C)nc2c(C#N)c[nH]n2c1=O | 0.5%
70 | COc1ccccc1-c1c(C(F)(F)F)oc2cc(OC(=O)c3ccccc3C)ccc2c1=O | 2.7%
71 | COc1ccc2c(=O)c(-c3ccccc3)c(C(F)(F)F)oc2c1C | -2.4%
72 | Cc1[nH]n2c(=O)cc(Cc3ccccc3)nc2c1-c1ccccc1 | 6.8%
73 | COc1ccc(C2/C(=C(/O)c3ccccc3)C(=O)C(=O)N2Cc2ccccc2)c(OC)c1 (centres undefined) | -11%
74 | COc1ccccc1-c1c(C(F)(F)F)oc2cc(OC(=O)c3ccco3)ccc2c1=O | 59% (active)
75 | COCCN1C(=O)C(=O)/C(=C(/O)c2ccccc2)C1c1ccc(OC)cc1OC (centres undefined) | 10.5%

Row | SMILES | inhibition
76 | CCOC(=O)c1sc(N2C(=O)C(=O)/C(=C(/O)c3ccccc3)C2c2ccc(C(C)C)cc2)nc1C (centres undefined) | 7.9%
77 | CC(C)c1ccc(C2/C(=C(\O)c3ccc(F)cc3)C(=O)C(=O)N2CCCN2CCOCC2)cc1 (centres undefined) | -6%
78 | COC(=O)c1ccccc1NC(=O)NC1CCCCC1 | -4.1%
79 | COc1ccc(/C(O)=C2/C(=O)C(=O)N(c3ccc(C)c(Br)c3)C2c2ccc(O)cc2)cc1 (centres undefined) | -5.2%
80 | COc1cccc(C2C(C(=O)c3cccs3)=C(O)C(=O)N2CCc2ccccc2)c1 (centres undefined) | 15.8%
81 | O=C(c1ccccc1F)N(Cc1ccco1)Cc1ccccc1F | 9.3%
82 | CC(C)c1ccc(C2/C(=C(\O)c3ccccc3)C(=O)C(=O)N2Cc2cccnc2)cc1 (centres undefined) | 40.5% (active)
83 | COc1cccc(Oc2c(C(F)(F)F)oc3cc(O)ccc3c2=O)c1 | 9.2%
84 | COc1ccccc1CN1C(=O)c2nccnc2C1=O | 1.8%
85 | O=C1CSC(c2ccc(F)cc2)N1c1ccccc1F (centres undefined) | -3%
86 | CCOC(=O)C(C#N)C(c1ccc2c(c1)OCO2)c1ccccc1OC (centres undefined) | -0.7%
87 | CCN1CCC2(CC1)N=C(c1ccccc1)C(=S)N2C(=O)c1ccccc1 | 2.1%
88 | O=C1C(=O)N(CCO)C(c2ccc([N+](=O)[O-])cc2)/C1=C(/O)c1ccc(Cl)cc1 (centres undefined) | -5.4%
89 | COc1ccccc1C1CC(c2ccccc2)=NN1C(=O)c1ccccc1 (centres undefined) | 0%
90 | O=C(C1=C(O)C(=O)N(CCc2ccccc2)C1c1ccc(Cl)cc1)c1cccs1 (centres undefined) | 77.6% (active)
91 | COc1ccc(/C(O)=C2\C(=O)C(=O)N(CCN3CCOCC3)C2c2ccc(Br)cc2)cc1 (centres undefined) | 2.9%
92 | O=C1C(=O)N(CCN2CCOCC2)C(c2ccc(Cl)cc2)/C1=C(\O)c1ccc(F)cc1 (centres undefined) | -8.1%
93 | O=C(O)CCCN1C(=O)C(=O)/C(=C(/O)c2ccccc2)C1c1ccc(F)cc1 (centres undefined) | 5.5%
94 | COc1ccc(C2NC(=O)C(=O)/C2=C(\O)c2ccc(Cl)cc2)cc1 (centres undefined) | -4.8%
95 | COc1cc(C2C(C(=O)c3cc4ccccc4o3)=C(O)C(=O)N2CCN(C)C)cc(OC)c1OC (centres undefined) | -6.9%
96 | O=C(C1=C(O)C(=O)N(CCCn2ccnc2)C1c1ccc(Cl)cc1)c1cccs1 (centres undefined) | 19.5%
97 | CCCCCCOc1cccc(N2C(=O)C(=O)/C(=C(\O)c3ccccc3)C2c2cccc(F)c2)c1 (centres undefined) | 56.3% (active)
98 | CC(=O)C1=C(O)C(=O)N(Cc2ccco2)C1c1ccc(Br)cc1 (centres undefined) | -1.5%
99 | COc1ccc(C2CC(=O)C3=C(C2)NC(=O)CC3c2cccs2)cc1OC (centres undefined) | -3.3%

— PubChem BioAssay AID722 (NMMLSC, 2007)
